# Only some compounds are listed: those with a hit (about 1.3% of all), similar ones and a draw of the others.
# ADAM10 inh – human ADAM10 inhibitors, primary screen, biochemical, QFRET, HTS; AID 720582, 2013; recombinant ADAM10, EDANS/DABCYL FRET peptide cleavage, 3 h; 0.62% of 370,000 active; inhibition, % at 7 µM;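 active = inhibition above a per-campaign cutoff equal to the mean of compounds falling between control-based bounds plus 3 SD, cut at about 20% in these data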;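 also: 0% = DMSO wells while the 100% control is not disclosed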
# Target sequence (O14672 214-748 limits assumed): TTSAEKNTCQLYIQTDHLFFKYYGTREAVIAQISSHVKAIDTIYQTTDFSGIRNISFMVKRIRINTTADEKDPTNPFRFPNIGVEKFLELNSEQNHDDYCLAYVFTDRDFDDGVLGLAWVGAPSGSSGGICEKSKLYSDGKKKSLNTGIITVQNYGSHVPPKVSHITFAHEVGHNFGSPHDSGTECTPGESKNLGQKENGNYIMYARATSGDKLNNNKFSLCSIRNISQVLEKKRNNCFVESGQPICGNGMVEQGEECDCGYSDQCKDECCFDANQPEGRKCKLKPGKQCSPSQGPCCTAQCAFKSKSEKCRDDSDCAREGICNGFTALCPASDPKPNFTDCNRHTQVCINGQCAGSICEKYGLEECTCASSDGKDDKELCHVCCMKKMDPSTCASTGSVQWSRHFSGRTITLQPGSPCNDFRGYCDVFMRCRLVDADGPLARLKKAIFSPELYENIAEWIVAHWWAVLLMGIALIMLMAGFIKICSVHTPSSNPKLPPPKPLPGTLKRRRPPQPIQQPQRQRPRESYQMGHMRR
# GC-B act – human GC-B receptor activators, primary screen, HEK293 GC-B cells, cGMP TR-FRET, EC30 CNP. 0% at EC30 CNP, 100% saturating CNP. activation, % at 10 µM. 0.11% of 370,000 active. Atrial natriuretic peptide receptor 2 (Homo sapiens), P20594;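 active = activation at 10 µM reaching about 35% in either raw or pattern-adjusted values, limit read from the data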
# ADAM17 inh – ADAM17 inhibitors, primary screen, biochemical, QFRET; Disintegrin and metalloproteinase domain-containing protein 17 (Homo sapiens), P78536; recombinant ADAM17, EDANS/DABCYL FRET peptide cleavage; inhibition, % at 6.95 µM; 0.83% of 370,000 active; AID 720648, 2013;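 active = inhibition above the mean of compounds lying between control limits plus 3 SD, set per campaign, cut at about 8.5% in these data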;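 also: 0% = DMSO-only wells as the low control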
# NPR1 activator – GC-A stimulated cGMP production enhancers – HEK293 GC-A cells, cGMP TR-FRET, EC30 ANP, primary screen. 0.14% of 370,000 active. activation, % at 10 µM. 0% at EC30 ANP, 100% saturating ANP. AID 1671463, 2021; in the data active = activation above about 40%
# ADAM10 counter – ADAM10 inhibitors, counter-screen for ADAM17 exosite inhibitor project, biochemical, FRET, human ADAM10; shares compounds with ADAM17 inh; inhibition, % at 6.95 µM; recombinant ADAM10, EDANS/DABCYL FRET peptide cleavage, 3 h; 47% of 2,900 active; AID 743256, 2014;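 active = mean inhibition over the triplicate runs exceeds the activity threshold set in the earlier primary screen, cut at about 20% in these data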;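 also: 0% = DMSO wells and 100% = marimastat wells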
# ADAM17 confirm – ADAM17 inhibitors, hit retest, confirmation, biochemical, QFRET peptide cleavage; shares compounds with ADAM17 inh; recombinant ADAM17, EDANS/DABCYL QFRET peptide cleavage; inhibition, % at 6.95 µM; 65% of 2,900 active;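 active = mean inhibition across replicates above the hit cutoff set in the primary screen, cut at about 8.5% in these data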;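 also: 0% = DMSO wells and 100% = marimastat wells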
# * hit, by the source's call; / = no result given.
SMILES,ADAM10 inh,GC-B act,ADAM17 inh,NPR1 activator,ADAM10 counter,ADAM17 confirm
Cc1ccc(CC2(c3ccccc3)NC(=O)NC2=O)cc1 (centres undefined),-8.6,-2.8,18.1*,-7.1,-6.3,17.9*
CC(Oc1ccc(Cl)cc1Cl)C(=O)Nc1ccc(O)cc1 (centres undefined),5.5,3.4,8.8*,3.4,5.0,6.1
Cc1ccc(NC(=O)C(OC(=O)c2ccccc2Cl)c2ccccc2)cc1Cl (centres undefined),14.5,1.0,9.3*,-4.8,31.5*,21.1*
COc1ccccc1-c1cnc(C(O)c2cc(Cl)cc(Cl)c2)[nH]1 (centres undefined),13.5,-4.5,1.0,-7.8,/,/
NCCCn1c(C(=O)c2cc(Cl)c(N)c(Cl)c2)c2ccc(C(F)(F)F)cc2[n+]1[O-],8.2,-8.5,-4.1,-7.6,/,/
CC1CCC(NC(=O)COC(=O)c2cccnc2Cl)CC1 (centres undefined),3.8,-0.8,-0.5,4.4,/,/
C[C@@H]1[C@H](O)[C@@H](C)/C=C/C=C/C=C/C=C/C=C/C=C/C=C/[C@H](OC2O[C@H](C)[C@@H](O)[C@H](N)[C@@H]2O)C[C@@H]2O[C@](O)(C[C@@H](O)C[C@@H](O)[C@H](O)CC[C@@H](O)C[C@@H](O)CC(=O)O[C@H]1C)C[C@H](O)[C@H]2C(=O)O (some centres undefined),-70.9,-8.8,-18.8,2.6,/,/
O=C1OC[C@@H]2CCCN2C(=O)[C@@H](CC(=O)N(CCO)Cc2ccccc2)C/C=C\C[C@H]1Cc1ccc(F)cc1,9.1,1.3,0.7,-0.1,/,/
O=C(Nc1cc(C(F)(F)F)ccc1-n1cncn1)c1cn2ccccc2n1,-19.4,0.2,-3.8,-1.1,/,/
NC(=O)c1cc(S(=O)(=O)NCCc2ccc(Cl)cc2)cs1,9.8,-3.5,8.1,-2.6,/,/
Cc1cnc(C(=O)OC(C)C(=O)Nc2ccc3c(c2)OCCO3)cn1 (centres undefined),7.8,3.5,9.9*,-3.0,5.0,14.5*
COc1ccc(C2(C)NC(=O)N(CC(=O)Nc3ccc4c(c3)OCO4)C2=O)cc1OC (centres undefined),11.8,-1.8,10.6*,-4.6,12.5,9.0*
O=C(NNc1ccccc1Br)C(=O)n1ccc2ccccc21,16.8,0.4,9.5*,-0.2,-5.0,0.8
CCN(CC)C(=O)C1=C(C)N(Cc2ccccc2)C(=O)C(CC(=O)NCCc2ccccn2)C1 (centres undefined),-3.7,3.7,-2.9,3.4,/,/
O=C(CCN1CCN(CCO)CC1)Nc1ccc(OCc2ccccc2)cc1,-1.8,1.5,0.0,7.6,/,/
O=C(NCCn1cc(SCc2ccccc2)c2ccccc21)c1ccccc1F,15.8,-5.0,10.4*,-9.6,11.7,9.2*
Cc1ccccc1-c1nc(NCCN(C)C)nc2ccsc12,-65.9,-4.3,-21.1,-9.7,/,/
CC(=O)Nc1ccc(-c2csc(NC(=O)CN3C(=O)NC4(CCCC4)C3=O)n2)cc1,-51.8,-5.0,-15.2,2.1,/,/
C[C@H](NC(=O)c1nc[nH]c1C(=O)N[C@@H](Cc1ccccc1)C(=O)OCc1ccccc1)C(=O)OCc1ccccc1,15.9,4.3,10.6*,0.1,32.5*,19.0*
Cc1ccc(SCc2nc(N)nc(Nc3ccccc3C)n2)cc1C,17.1,1.8,9.2*,-3.9,0.7,2.1
CCCCCC(=O)Nc1ccc(C(=O)COC(=O)Cn2cnc3c2c(=O)n(C)c(=O)n3C)cc1,-2.7,-5.9,-4.1,-3.1,/,/
CCCCCCCCN1C(=O)[C@H](CC(=O)NCc2cccc(C(F)(F)F)c2)C[C@@]2(C(=O)OCC)CCC=C12,3.9,10.3,-1.1,-3.2,/,/
O=C1CCC[C@H]2C[C@H](NCc3ccc(F)cc3F)CC[C@]23CCCN13,-5.0,0.0,-5.4,-0.8,/,/
Cc1cccc(-c2nc3ccccc3c(=O)n2NC(=O)/C=C/c2ccc([N+](=O)[O-])cc2)c1,1.8,5.0,0.7,-1.7,/,/
COc1ccc(CCNS(=O)(=O)c2ccc(N3CCCC3=O)cc2)cc1,11.9,-1.5,11.6*,3.9,-4.4,-1.9
O=C(NC(=S)NCCc1ccccc1)c1ccccc1F,12.9,3.1,10.3*,-0.8,11.9,5.7

# High-throughput results: PubChem, several laboratories
